# Calls of active or inactive are those of the source. How the source made its calls: active means hit-call score of the fitted dose curve at least 0.9, where 1 is the maximum; inactive means score below 0.9.
# Experiment: CCTE_Shafer_MEA_acute_per_burst_spike_number_mean: CCTE's Neural Acute Assay for Average Number of Spikes Per Burst, Shafer Lab (AID 2284015);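 further: hits are decreases in mean spikes per burst versus baseline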
# Protocol: CCTE_Shafer_MEA_acute assay is conducted using Axion Biosystems 48 well microelectrode array (MEA) plates and Maestro recording system. Each well of the MEA plate contains a grid of 16 microelectrodes embedded in the culture surface. Electrically active cells, such as neurons, can be cultured over the electrodes, and electrical activity in these cells can be recorded extracellularly. The spontaneous firing of neurons is captured from each electrode on a microsecond timescale providing both temporally and spatially precise data. […] The CCTE_Shafer_MEA_acute assay uses primary cultures of rat cortical neurons. As these cultures mature over time, neural networks develop functional activity and form cohesive networks in which electrical activity can be highly coordinated. Baseline 40-minute recordings are made on days post-plating 13 or 15, followed by a secondary 40-minute recording after chemical exposure.CCTE_Shafer_MEA_acute_per_burst_spike_number_mean is a component of the CCTE_Shafer_MEA_acute assay. It measures the average number of spikes (action potential firings) in a single-electrode burst (temporally-clustered group of spikes) during a recording in a microelectrode array (MEA) using Axion Biosystems Maestro 768 channel amplifier with the AxIS adaptive spike detector. The recordings before and after chemical treatment are used to calculate a percent change in the mean number of spikes per burst in each well.Data from the assay component CCTE_Shafer_MEA_acute_per_burst_spike_number_mean was analyzed into 1 assay endpoint. This assay endpoint, CCTE_Shafer_MEA_acute_per_burst_spike_number_mean, was analyzed in the negative analysis fitting direction relative to DMSO as the negative control and baseline of activity. Using a type of functional reporter, gain or loss-of-signal activity can be used to understand electrical activity.
# Spontaneous activity in the cortical cultures was recorded using an Axion Biosystems Maestro 768 channel amplifier and Axion Integrated Studios (AxIS) v1.8 (or later) software. The amplifier recorded from all channels simultaneously (gain = 1200 x; sampling rate = 12.5 kHz/channel): raw signals were filtered with a Butterworth band-pass filter (300-5000 Hz), which filters out slower local field potentials leaving only fast potentials, i.e., "spikes", arising from extracellular currents associated with action potentials (Pine 2006; Wheeler and Nam 2011). On-line spike detection of filtered signals was conducted with the AxIS adaptive spike detector, using a threshold of 8x the root mean squared (rms) noise on each channel. Any electrodes with rms noise levels greater than 5 uV were grounded (e.g., no data were recorded). Once grounded, an electrode was grounded for the duration of the experiment. All recordings were conducted at 37 C. Wells were deemed usable if on the day of the exposure >/= 10 electrodes were active (defined as >/= 5 spikes/min). On DIV 13 or 15, a minimum of three wells from one cortical culture preparation were treated with each compound (0.03-40 uM). Prior to recording baseline activity, each mwMEA plate was placed in the Maestro at 37 C and allowed to sit for 20 min while firing rates stabilized. Baseline activity (40 min) was recorded before the addition of each compound. An additional 40 min of spontaneous activity was recorded in the presence of each compound. Changes in network parameters relative to baseline were assessed following compound treatment.
Compound,outcome,AC50
CCCCCCCCCCCC,inactive,–
CCCCC=O,inactive,–
CN(C)CCOC(c1ccccc1)c1ccccc1,inactive,–
O=C(CCCN1CCC(O)(c2ccc(Cl)cc2)CC1)c1ccc(F)cc1,inactive,–
CCCCc1oc2ccccc2c1C(=O)c1cc(I)c(OCCN(CC)CC)c(I)c1,inactive,–
O=C1NS(=O)(=O)c2ccccc21,inactive,–
CCC(C)c1ccccc1O (configuration not stated),inactive,–
Oc1c(Cl)cc(Cl)cc1Sc1cc(Cl)cc(Cl)c1O,–,9.08 µM (active)
N=C(N)c1ccc(OCCCCCOc2ccc(C(=N)N)cc2)cc1,inactive,–
Oc1ccc(Cc2ccccc2O)cc1,inactive,–
OCC(CO)(CBr)CBr,inactive,–
CC(=O)Nc1ccc(O)cc1,inactive,–

# Source: PubChem BioAssay (EPA / NIEHS)
